Compound activity (PubChem BioAssay)
Most compounds without a hit are left out; they make up all but 5% or so of the library.
ALR inh: blocks human ALR sulfhydryl oxidase activity | inhibition, % (concentration not given with the values) | purified ALR, DTT oxidation, H2O2 HRP-luminol luminescence | hit rate 3.8% among 290,000 | P55789;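 active = mean replicate inhibition above about 79%, with every replicate also reaching it, limit read from the data; inconclusive = only one of the two criteria met; inactive = mean below limit and not every replicate reaching it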
AI-2 QS modul: modulators of Vibrio harveyi AI-2 quorum sensing system; hit rate 0.4% among 300,000; activity change, % at 7.5 µM; Vibrio harveyi JMH597 AI-2 luminescence/OD600 ratio, 9 h; hits give low values; strain lacks LuxN and CqsS sensors; 0 = neutral-control median; in the data active = activity change below about -75%, passing the limit was not always enough; inconclusive = no clear call, values can overlap the other calls;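 also: luminescence divided by OD600 gain over 9 h not by final OD600 alone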
PREPL inh: inhibitors of human prolyl oligopeptidase-like enzyme PREPL; Q4J6C6; recombinant PREPL, fluorescence polarization activity-based probe; inhibition, % at 5.96 µM; hit rate 0.68% among 320,000; AID 2751; in the data active = inhibition above about 43%;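 also: 0% = enzyme with DMSO and 100% = wells lacking enzyme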
Target sequence (Q4J6C6 whole entry, looked up): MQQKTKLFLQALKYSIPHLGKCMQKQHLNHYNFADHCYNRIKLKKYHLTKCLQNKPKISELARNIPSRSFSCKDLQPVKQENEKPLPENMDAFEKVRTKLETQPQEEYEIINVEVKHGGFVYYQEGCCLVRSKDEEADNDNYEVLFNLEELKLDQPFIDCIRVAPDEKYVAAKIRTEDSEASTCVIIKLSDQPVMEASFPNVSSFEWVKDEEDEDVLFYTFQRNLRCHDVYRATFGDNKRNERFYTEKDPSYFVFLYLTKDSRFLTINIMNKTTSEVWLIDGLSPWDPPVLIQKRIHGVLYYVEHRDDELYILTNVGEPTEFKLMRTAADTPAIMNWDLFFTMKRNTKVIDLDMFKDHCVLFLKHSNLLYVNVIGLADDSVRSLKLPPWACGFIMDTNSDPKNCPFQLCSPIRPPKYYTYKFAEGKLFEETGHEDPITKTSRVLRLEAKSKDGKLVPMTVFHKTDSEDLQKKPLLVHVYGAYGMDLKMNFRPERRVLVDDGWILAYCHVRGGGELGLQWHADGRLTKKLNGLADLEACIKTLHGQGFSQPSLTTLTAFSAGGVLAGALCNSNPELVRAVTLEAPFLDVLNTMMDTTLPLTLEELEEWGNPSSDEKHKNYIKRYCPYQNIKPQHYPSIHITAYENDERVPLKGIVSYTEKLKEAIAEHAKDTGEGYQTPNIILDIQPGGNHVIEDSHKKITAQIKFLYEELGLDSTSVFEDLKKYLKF
CHT block: human CHT choline transport inhibition. Q9GZV3. CHT-expressing cells, membrane potential dye, choline response; hits give low values. B-score at 10 µM. hit rate 0.86% among 310,000. AID 488975;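 active = B-score over 3 SD under the library average, and starting fluorescence ratio not unusually high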;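 also: choline stimulus applied at its EC90 after an EC20 pre-addition; B-score computed on integrated fluorescence ratio after choline addition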
CHT allo act: allosteric activators of human choline transporter CHT; Q9GZV3; CHT-expressing cells, membrane potential dye, choline EC20; hits give high values; LV-AA mutant CHT in HEK293 cells; B-score at 10 µM; hit rate 0.49% among 310,000; AID 488977;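 active = initial fluorescence not abnormally high and integrated response B-score, plate-corrected, over 3 SD above library mean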
Active calls of the source: *; i = inactive; ? = inconclusive; . = no result given.

SMILES | ALR inh | AI-2 QS modul | PREPL inh | CHT block | CHT allo act
FC(F)(F)c1cnc(NNC(=S)Nc2ccccc2Cl)c(Cl)c1 | 97* | 6 | 11 | i | i
Cc1ccc2oc(=O)c(/C=C(\O)c3cccs3)nc2c1 | 3 | 1 | -3 | i | i
COc1ccccc1CNC(=O)C1CCC(CNS(=O)(=O)c2ccccc2)CC1 (centres undefined) | . | 19 | -1 | i | i
Cc1c(/C=N\NC(=O)c2ccc(F)cc2)cnn1C | 99* | 14 | -1 | i | i
Cc1sc2nc(CSC(C)C(=O)Nc3cc(S(C)(=O)=O)ccc3Cl)[nH]c(=O)c2c1C (centres undefined) | 98* | 6 | 15 | i | i
O=C(CSc1ccc(F)cc1)NC1CCCCC1 | 2 | 13 | 15 | i | i
CCOC(=O)c1c(NC(=O)CC)sc(C(=O)N2CCCCC2)c1C | -3 | 3 | -6 | i | i
O=C(O)CCCCCn1c(SCC(=O)c2ccc(O)c(O)c2)nc2ccsc2c1=O | 99* | 14 | 12 | i | i
O=c1cc(-c2ccccc2Cl)oc2ccc([N+](=O)[O-])c(O)c12 | 14 | -2 | 21 | i | i
CC(Sc1nnc(-c2ccncc2)n1-c1ccc(F)cc1)C(=O)NC1CC1 (centres undefined) | 11 | . | 3 | . | .
C[C@H](NC(=O)Cc1ccccc1)C(=O)N1CCC2(CC1)NCCc1[nH]cnc12 | -3 | 25 | 1 | i | i
COc1cccc(NC(=O)COC(=O)CNS(=O)(=O)c2c(F)cccc2F)c1 | -8 | 0 | 11 | i | i
NC(=O)c1ccsc1NC(=O)COC(=O)Cc1cccc2ccccc12 | 97* | 4 | -29 | i | i
C=CCN1C(=O)N/C(=C/c2ccccc2OCC(=O)Nc2ccc(F)cc2)C1=O | -3 | 8 | 1 | i | i
O=C(Nc1cccc(C(F)(F)F)c1)c1cc[n+]([O-])cc1 | . | 15 | 17 | i | i
O=S(=O)(c1ccc(F)cc1)N1CCN(CCc2ccccc2)CC1 | -2 | 10 | -13 | i | i
Cc1ccc2c(c1)-n1c(nc3ccc(C)cc3c1=O)C(Cc1ccccc1)NC2=O (centres undefined) | -3 | . | 22 | . | .
COc1ccc(C(=O)N2CCCC(Nc3ccc(F)c(F)c3)C2)c(OC)n1 (centres undefined) | 20 | 23 | 8 | i | i
O=C(Cc1ccccc1)NC(=S)Nc1ccc(OC(F)F)cc1 | . | -17 | -3 | i | i
Cc1c(Nc2nc(-c3ccc(Cl)cc3)cs2)c(=O)n(-c2ccccc2)n1C | 35 | -86* | 23 | i | i
O=C(NCc1n[nH]c(=S)n1-c1ccccc1)c1ccco1 | . | 30 | 1 | i | i
CC1SC(=NC(=O)c2ccncc2)NC1=O (centres undefined) | 90* | 7 | -1 | i | i
c1ccc2c(N3CCCCC3)nc(N3CCCCC3)nc2c1 | -4 | 5 | 5 | i | i
CC1CCN(C(=S)c2ccc(O)cc2)CC1 | 96* | 9 | 20 | i | i
CCn1c(CSCc2ccc(F)cc2)nnc1SCC(=O)N1CCN(c2ccccc2)CC1 | 97* | 21 | 27 | i | i
SMILES | ALR inh | AI-2 QS modul | PREPL inh | CHT block | CHT allo act
CC(=O)NS(=O)(=O)c1ccc(NC(=O)CCC(=O)Oc2ccc(C)cc2)cc1 | 25 | 12 | 8 | i | i
Cc1cccc(Oc2ccc(N)cc2)c1 | 98* | -4 | 7 | i | i
Cc1ccc(Sc2ccc(S(=O)(=O)Nc3ccc(C(=O)O)cc3)cc2)cc1C | 98* | . | 3 | . | .
CC(C)CC1(C(=O)O)NC(c2ccccc2O)C2C(=O)N(C(C)C)C(=O)C21 (centres undefined) | 93* | 30 | -5 | i | i
CCOc1ccc2c(c1)C(C)=CC(C)(C)N2C(=O)Nc1ccccc1F | -86 | 32 | 9 | i | i
CCCCN(C)C(=S)Nc1ccc2nc(N3CCN(CC)CC3)cc(C)c2c1 | 16 | 19 | 8 | i | i
O=C(O)c1cccc(NC(=O)c2cccc(S(=O)(=O)Nc3cccc([N+](=O)[O-])c3)c2)c1 | 76* | 26 | 2 | i | i
CCn1c(CSc2nc3ccccc3s2)nnc1SCC(=O)c1ccc(O)c(O)c1 | 98* | 30 | 29 | i | i
S=C(NNc1ccnc2cc(Cl)ccc12)Nc1ccccc1Cl | -1 | 14 | 19 | i | i
O=C(N/C(=C/c1ccco1)C(=O)N1CCCCCC1)c1cccs1 | 97* | 9 | 2 | i | i
Cc1ccc(CSc2nc3ccncc3[nH]2)cc1 | 16 | -77* | 2 | i | i
CCOC(=O)c1[nH]c(C)c(C(=O)N2CCCC(Nc3ccc(C)c(C)c3)C2)c1C (centres undefined) | 99* | -1 | 9 | i | i
CN(C)c1cccc(C(=O)NNC(=S)NC2CC3CCC2C3)c1 (centres undefined) | 85* | 16 | 2 | i | i
N#CCCN(C(=O)COC(=O)C1=COCCO1)c1ccc(F)cc1 | 1 | 27 | -4 | i | i
CCC(=O)N1CCc2cc(S(=O)(=O)NC(Cc3ccccc3)C(=O)NC3CCCC3)ccc21 (centres undefined) | 19 | 33 | -11 | i | i
CC(=NC1CCCC1)c1c(C)[nH]n(-c2nc3ccccc3s2)c1=O | 93* | 37 | -1 | i | i
CCN(CC)S(=O)(=O)c1ccc2c(c1)c(=O)c(C(=O)NCCN(C)CCc1ccccc1)cn2C | -16 | 33 | 11 | i | i
Fc1ccc2cc(-c3ccsc3)ncc2c1 | -1 | . | -33 | . | .
Cc1ccc(C)c(Sc2ccc(NC(=O)CCl)cc2)c1 | 86* | 39 | -11 | i | i
CCC(C)/C(C)=N/NC(=O)c1ccc(CSc2nc3ccccc3s2)cc1 (centres undefined) | 42 | 26 | 6 | i | i
O=C1COc2ccc(C(=O)COC(=O)c3ccc(F)cc3Cl)cc2N1 | 6 | . | 31 | . | .
CCS(=O)(=O)C1=NN2C(=N)/C(=C\c3ccc(OC(=O)c4ccco4)c(OC)c3)C(=O)N=C2S1 | 54 | 25 | 51* | i | i
Oc1ccccc1N1CCN(CC(O)COC2CCCc3ccccc32)CC1 (centres undefined) | 68 | 21 | 4 | i | i
Nn1c(SCC(=O)NCCc2ccc(F)cc2)nnc1C1CCCCC1 | -23 | . | 5 | . | .
C=CCOc1ccc(C(c2c(O)nc(SC)[nH]c2=O)c2c(O)nc(SC)[nH]c2=O)cc1 | 90* | 17 | 9 | i | i
SMILES | ALR inh | AI-2 QS modul | PREPL inh | CHT block | CHT allo act
Nc1nc(SCC(=O)Nc2ccccc2Sc2ccccc2)n[nH]1 | 1 | -4 | -2 | i | i
COc1cc(CC(=O)Nc2ccc(N3CCOCC3)cc2)cc(OC)c1OC | 15 | 11 | 2 | i | i
CC(C)CC(=O)CC1(O)C(=O)Nc2ccccc21 (centres undefined) | 5 | 19 | 6 | i | i
O=C(CSc1nnc(-c2ccc3c(c2)OCCO3)o1)N1CCCC1 | 99* | 7 | -11 | i | i
O=C(NCc1cccs1)Nc1cccc(Cl)c1 | -2 | -91* | -9 | i | i
COc1ccccc1N1CCN(/N=C/c2cc(OC)c(O)c(OC)c2)CC1 | 99* | -2 | 10 | i | i
